A selection: hits, their analogues and other compounds. The true share with any hit is near 2.7%.
proKLK7 act: proKLK7 (human) activation, primary screen; purified proKLK7, EDANS-DABCYL substrate fluorescence; 100% is mature enzyme control, 0% vehicle; activation, % at 7 µM; 370,000 compounds, 0.9% hits;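 active = activation above the mean of all tested compounds plus 3 SD, computed per campaign excluding outliers beyond control limits, cut at about 13% in these data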
PfG6PD inh: PfG6PD (Plasmodium falciparum) enzyme inhibition; PfGluPho enzyme, NADPH resazurin-diaphorase fluorescence; inhibition, % at 20 µM; 350,000 compounds, 0.78% hits; AID 504690;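 active = inhibition reaching at least a set limit at 20 µM in the primary screen, cut at about 59% in these data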;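 also: 0% = DMSO wells with substrate and 100% = DMSO wells lacking glucose-6-phosphate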
FAS TE block: blocks the thioesterase domain of human fatty acid synthase; P49327; recombinant FAS-TE, OMFH fluorogenic substrate, fluorescence endpoint; inhibition, % at 15 µM; 360,000 compounds, 0.67% hits; AID 602261;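 active = compounds whose normalised, plate-corrected inhibition of enzyme fluorescence in the single-dose primary screen is 50% or more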;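 also: 0% = DMSO with enzyme and 100% = substrate without enzyme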
Neddyl block: cullin neddylation inhibition; TR-FRET cullin neddylation, biochemical; calls only at 25 µM; 360,000 compounds, 0.58% hits; in the data active = inhibition above about 36%
Target sequence (P61081 whole entry, looked up): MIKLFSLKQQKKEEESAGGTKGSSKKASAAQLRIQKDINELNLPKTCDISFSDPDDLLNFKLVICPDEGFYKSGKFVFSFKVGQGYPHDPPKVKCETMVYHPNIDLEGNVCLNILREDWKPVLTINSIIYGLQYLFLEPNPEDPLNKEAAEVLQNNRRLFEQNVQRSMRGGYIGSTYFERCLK
Target sequence (Q13564 whole entry, looked up): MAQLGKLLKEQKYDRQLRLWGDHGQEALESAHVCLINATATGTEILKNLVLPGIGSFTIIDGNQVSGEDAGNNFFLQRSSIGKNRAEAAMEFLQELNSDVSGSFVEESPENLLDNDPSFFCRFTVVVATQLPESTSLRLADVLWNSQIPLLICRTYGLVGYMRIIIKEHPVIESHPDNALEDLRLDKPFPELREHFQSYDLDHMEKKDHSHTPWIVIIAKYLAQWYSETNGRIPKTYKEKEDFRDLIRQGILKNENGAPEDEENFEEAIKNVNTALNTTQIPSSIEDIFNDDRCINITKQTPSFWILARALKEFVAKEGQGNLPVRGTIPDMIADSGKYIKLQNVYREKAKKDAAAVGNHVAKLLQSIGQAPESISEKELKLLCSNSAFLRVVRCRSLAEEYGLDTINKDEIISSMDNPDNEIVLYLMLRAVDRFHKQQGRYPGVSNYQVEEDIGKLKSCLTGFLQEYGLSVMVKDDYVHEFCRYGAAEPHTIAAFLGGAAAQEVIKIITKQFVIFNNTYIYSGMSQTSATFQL
FAS-TE inh conf: FAS thioesterase (human) inhibition, confirmation. shares compounds with FAS TE block. recombinant FAS-TE, OMFH fluorogenic substrate, fluorescence. inhibition, % at 15 µM. 2,300 compounds, 45% hits. AID 624325;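 active = compounds inhibiting the enzyme by at least 50% at 15 µM in any one of the replicates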;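 also: 0% = enzyme with DMSO only and 100% = wells lacking enzyme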
An asterisk follows results filed as active; i = inactive; . = no result shown; + = active, no number.

SMILES	proKLK7 act	PfG6PD inh	FAS TE block	Neddyl block	FAS-TE inh conf
Cc1ccc(CN2C(=O)C(Cc3ccccc3)Nc3ncnc(N4CCN(c5ccccc5)CC4)c32)cc1 (stereo not given)	-1	-3	62*	i	12
COc1ccc2c(c1)[nH]c1c(=O)n(CCCN3CCOCC3)cnc12	-1	9	-1	i	.
CCCCCn1c(CN2CCN(c3cccc(Cl)c3)CC2)nc2c1c(=O)n(C)c(=O)n2C	0	20	79*	i	35*
Cc1ccc2c(Cl)cc(Cl)c(OCC(=O)Nc3cc(S(=O)(=O)N(C)C)ccc3C)c2n1	0	51	52*	i	2
CN1Cc2nnn(Cc3ccccc3)c2-c2cc(N3CCCC3)ccc2S1(=O)=O	-4	.	.	.	.
O=[N+]([O-])c1cccc(OCCN2CCC(Cc3ccccc3)CC2)c1	0	-2	63*	i	67*
COc1ccc(C(C)(C)C)cc1NC(=O)c1cc(S(=O)(=O)N(C)C)ccc1N1CCCC1	-2	-5	68*	i	24
O=C(COc1ccc([N+](=O)[O-])cc1)N1CCc2ccccc2C1	0	-4	70*	i	83*
COc1ccc(N2C(=O)c3ccccc3NC23CCC(C)CC3)cc1 (stereo not given)	0	-25	-3	+	.
COc1cc2c(c(OC)c1)[C@H](/C=C/c1ccccc1)[C@@H]([C@H](O)CO)OC2	0	.	.	.	.
COc1ccc(-n2ncc3c(NCc4ccco4)ncnc32)cc1	0	30	-1	i	.
CN(CCOc1ccccc1)CC(=O)Nc1ccc([N+](=O)[O-])cc1Cl	-1	9	60*	i	39*
COCCn1c(-c2ccc(OC)cc2)nc2ccccc21	1	10	-3	i	.
CC(C)CNC(=O)CSc1ccc(S(=O)(=O)N(C)C2CCCCC2)cn1	1	-12	0	i	.
CCc1ccc(NC(=O)COc2ccc(F)cc2C(=O)c2cnn(-c3ccccc3)c2)cc1	0	27	53*	i	0
O=S(=O)(Nc1ccc2c(c1)OCCO2)c1ccc2oc3ccccc3c2c1	0	2	62*	i	47*
COCc1c(Br)c(C)nc(OCC(=O)N/N=C/c2cc(C)n(-c3ccc([N+](=O)[O-])cc3)c2C)c1C#N	1	0	62*	i	-3
CCCN1CCS(=O)(=O)N(Cc2cn(Cc3ccccc3)nn2)C(C(=O)OC)C1 (stereo not given)	0	.	.	.	.
CCN(CCNC(=O)[C@H]1C=C(OC)C(=O)C[C@H](c2ccccc2)[C@H]1C)C(C)=O	-1	.	.	.	.
CC(=O)OCC(=O)C1(O)CCC2C3CCC4CC(O)CCC4(C)C3C(=O)CC21C (stereo not given)	0	.	0	i	.
CCCCCCCCN1C(=O)N2Cc3cc(OC)ccc3C2CS1(=O)=O (stereo not given)	0	.	.	.	.
O=C(CCN1C(=O)/C(=C\c2ccccc2Cl)SC1=S)Nc1cccnc1	0	-5	57*	i	54*
CC(C)(C)C(=O)OC12CCCN(C1)/C(=C/c1ccncc1)C2 (stereo not given)	0	.	.	.	.
Cc1c(Cl)c(=O)oc2cc(OCC(=O)NCc3cccs3)ccc12	-3	-18	57*	.	11
Cc1ccc(Cl)cc1N1CCN(S(=O)(=O)c2ccc3c(c2)oc(=O)n3C)CC1	0	-2	52*	i	7
SMILES	proKLK7 act	PfG6PD inh	FAS TE block	Neddyl block	FAS-TE inh conf
CCCCN(CC)C(=O)c1ccc(Cl)c(Cl)c1	0	-13	-1	i	.
CN(N=Cc1ccc([N+](=O)[O-])cc1)c1ccccn1	0	7	50*	i	-37
Cc1ccc(NC(=O)CN(C)C(=O)/C=C/c2ccc3c(c2)OCO3)cc1	2	18	14	i	.
CC1CCC2(CCC(=O)N2CCCOC(=O)c2ccccc2)CC1 (stereo not given)	0	.	.	.	.
O=C(CCc1ccccc1)N[C@H]1[C@H](OCc2ccccc2)CCC[C@@]12C(=O)N(Cc1ccccc1)c1ccc(-c3ccsc3)cc12	0	.	.	.	.
COc1ccc(CNC(=O)c2c(N)n(CCCN3CCOCC3)c3nc4ccccc4nc23)cc1	-31	27	20	.	.
N/C(=N\OC(=O)CC1CCCCC1)c1cccc([N+](=O)[O-])c1	0	5	62*	i	68*
O=C1CC(N(CCc2ccccc2)C(=S)Nc2cc(Cl)ccc2Cl)C(=O)N1c1c(Cl)cccc1Cl (stereo not given)	1	-4	56*	i	9
CC(C)N(C(=O)COC(=O)c1cc(Cl)cc(Cl)c1N)C(C)C	0	-4	13	.	.
CC(C)c1ccc(NC(=O)Cn2c(=O)oc3cccnc32)cc1	2	-7	2	i	.
O=c1oc(-c2ccccc2F)nc2scc(-c3ccccc3)c12	0	10	86*	i	37*
O=C(COC(=O)c1cc([N+](=O)[O-])ccc1NCCO)NCc1cccs1	1	8	73*	i	78*
N/C(=N\OC(=O)CC1CCCCC1)c1ccc([N+](=O)[O-])cc1	0	-17	2	i	.
O=C(Nc1cccc(S(=O)(=O)N2CCOCC2)c1)c1cn(-c2ccccc2)nc1-c1ccccc1	0	11	51*	i	20
CC(=O)c1ccc(N2CCN(S(=O)(=O)c3ccc(-c4cnc(C5CC5)o4)cc3)CC2)cc1	.	1	57*	i	43*
COc1ccc2c(c1)CN1CN(Cc3ccccc3)S(=O)(=O)CC21 (stereo not given)	0	.	.	.	.
CC(N)c1csc(Nc2ccc(S(C)(=O)=O)cc2)n1 (stereo not given)	1	.	-10	i	.
Cc1cccc(-c2cccc3c4c([nH]c23)[C@@H]2C[C@H](N(C)C(=O)OCc3ccccc3)[C@H]([C@H](C)O)CN2CC4)c1	-1	.	.	.	.
Cn1nc(C(C)(C)C)cc1NC(=O)C1(C)CCN1C(=O)C1(c2ccccc2)CC1 (stereo not given)	1	.	-6	i	.
COc1ccccc1NS(=O)(=O)c1cc(NC(=O)c2sccc2C)ccc1N1CCCC1	-3	49	58*	i	3
CCOC(=O)[C@]12CCCCC/C=C\1N(CCc1ccc(Cl)cc1)C(=O)[C@H]2CC(=O)NCCCOC	1	.	.	.	.
COc1cc2cc(CN(Cc3cccs3)C(=S)Nc3ccccc3)c(=O)[nH]c2cc1OC	-10	12	79*	i	31
O=C(CCc1ccccc1)OCC(=O)c1cccc([N+](=O)[O-])c1	0	-12	56*	i	57*
N/C(=N\c1nc2c(c(=O)[nH]1)CCCC2)Nc1ccccc1Sc1ccccc1	0	19	51*	i	13

Source: PubChem (several laboratories)
